# Test results as given in PubChem BioAssay (Tox21).
# The source made the active and inactive calls. The call rests on the fitted dose curve; in most records, active means well fitted curve in the direction sought with a large enough effect in the repeat runs; inconclusive means weak or mixed curves; inactive means flat fitted curve, though single readings scatter.
# Experiment: qHTS assay to test for compound auto fluorescence at 535 nm (green) in HEK293 cells (AID 720680)
# Settings: green autofluorescence 485/535 nm; series mostly up to 46 µM; fluorescence, % of fluorescein: at the top concentration
# Source text: U.S. Tox21 Program National Center for Advancing Translational Sciences [NCATS] NIH Chemical Genomics Center [NCGC] U.S. Environmental Protection Agency [EPA] National Institutes of Environmental Health Sciences [NIEHS] National Toxicology Program [NTP] U.S. Food and Drug Administration [FDA] Tox21 Assay Overview: Compound auto fluorescence often interferes with screening of the compound library against various biological targets and signaling pathways. Some of these compounds may have fluorophoric properties. Such properties may interfere with the assay outputs resulting in false positives and/or negatives. To decrease such complications and ensure the compound activities are relevant in terms of biological response, the Tox21 10K compound library was screened for auto fluorescence. From the fluorophores used as reporter signals in our screening assays, the auto fluorescence equivalencies of compounds against three fluorophores have been evaluated: Triamterene, Fluorescein and Rose Bengal sodium for blue, green and red fluorescence, respectively. The fluorescence intensities were measured using Excitation/Emission wavelengths at 405/460nm, 485/535nm and 540/590nm for blue, green and red labels, respectively. This assay includes the green fluorescence data.
# Tox21 Assay Protocol Summary: 2,000 HEK293 cells in 5 uL of culture medium containing 10% dialyzed FBS per well were dispensed into black wall/clear bottom 1536-well plates using a Multidrop Combi Dispenser (Thermo Scientific). The assay plates were incubated for 4-5 hr at 37C to allow cell attachment to the well bottom, followed by the transfer of 23 nL compound or DMSO vehicle by a pintool work station (Kalypsys, San Diego, CA). After the assay plates were incubated overnight at 37C and 5% CO2, fluorescence intensities in the assay plates were measured by an Envision (PerkinElmer, Shelton, CT) plate reader using three labels for measuring blue, green and red fluorescence at […] 460, 535 and 590nm respectively.
# On the % scale 0 is the no-effect control and ±100 the full control effect.
Compound,"fluorescence, % of fluorescein",outcome
OCCCC1CCCCC1,0.0563% [at 91.3 µM] (inactive),–
Cc1ccc(Cl)cc1Cl,0.0206% [at 91.3 µM] (inactive),–
CN1CCCC1,0.0772% [at 91.3 µM] (inactive),–
Cc1ccc(=O)n(-c2ccccc2)c1,-0.119% (inactive),–
N[C@@H](C(=O)N[C@@H]1C(=O)N2C(C(=O)O)=C(Cl)CS[C@H]12)c1ccccc1,0.369% (inactive),–
CCCCOCCOCCOCCCC,-0.0852% [at 91.3 µM] (inactive),–
CC(C)(O)C(=O)c1ccccc1,-0.0495% [at 91.3 µM] (inactive),–
Cc1nc2c([nH]1)c(=O)n(C)c(=O)n2Cc1ccco1,-0.0063% (inactive),–
CC(=O)OCC(CCn1cnc2cnc(N)nc21)COC(C)=O,0.0309% (inactive),–
O=c1[nH]c(=O)n([C@H]2C[C@H](O)[C@@H](CO)O2)cc1I,-0.0504% [at 18.6 µM] (inactive),–
CN1CC(=O)NC1=N,-0.0677% (inactive),–
CCO/C([O-])=N/c1c[n+](N2CCOCC2)no1,0.0759% [at 18.6 µM] (inactive),–
C=COCC1CCC(CO)CC1 (stereo not given),-0.149% [at 91.3 µM] (inactive),–
C[C@@H]1CCN(C(=O)[C@H](CCCN=C(N)N)NS(=O)(=O)c2cccc3c2NC[C@H](C)C3)[C@@H](C(=O)O)C1,-0.0094% (inactive),–
C[N+](C)(C)CCCCCC[N+](C)(C)C,0.015% (inactive),–
C[C@](N)(Cc1ccc(O)cc1)C(=O)O,0.0008% (inactive),–
CS(=O)(=O)O,0.127% [at 91.3 µM] (inactive),–
CN1C(=O)N(C)C(O)C1O (stereo not given),-0.0604% [at 91.3 µM] (inactive),–
NS(=O)(=O)c1cc2c(cc1Cl)NC(C1CC3C=CC1C3)NS2(=O)=O (stereo not given),0.0278% (inactive),–
Cc1cc(O)cc2c1O[C@](C)(CCC[C@H](C)CCC[C@H](C)CCCC(C)C)CC2,–,inactive

Compound,"fluorescence, % of fluorescein",outcome
CC(=O)OC/C=C(\C)CC/C=C(\C)CCC=C(C)C,-0.0354% [at 91.3 µM] (inactive),–
CCOC(=O)c1c(C)n(C)c2ccc(O)cc12,-0.124% (inactive),–
COc1ccccc1OCC(O)CN1CCN(CC(=O)Nc2c(C)cccc2C)CC1 (stereo not given),0.0465% (inactive),–
O=C(CCCN1CCC(O)(c2cccc(C(F)(F)F)c2)CC1)c1ccc(F)cc1,0.0839% (inactive),–
Brc1c(NC2=NCCN2)ccc2nccnc12,0.0364% (inactive),–
O=C(O)Cc1ccc(CCNS(=O)(=O)c2ccc(Cl)cc2)cc1,-0.0213% (inactive),–
O=C(O)COc1nn(Cc2ccccc2)c2ccccc12,0.0658% (inactive),–
O=[N+]([O-])c1ccc(F)cc1F,0.0028% [at 91.3 µM] (inactive),–
OC(CCN1CCCCC1)(c1ccccc1)C1CC2C=CC1C2 (stereo not given),–,inactive
CN1CCN(c2cc3c(cc2F)c(=O)c(C(=O)O)cn3-c2ccc(F)cc2)CC1,0.661% (inactive),–
C/C=C(\C)C#N,0.0249% [at 91.3 µM] (inactive),–
CO[C@]12C[C@@H](COC(=O)c3cncc(Br)c3)CN(C)[C@@H]1Cc1cn(C)c3cccc2c13,0.386% (inactive),–
N[C@H](C(=O)O)c1ccc(O)cc1,-0.181% (inactive),–
N=c1nc(N2CCCCC2)cc(N)n1O,-0.021% (inactive),–
C1CN(CCOCCN2CCOCC2)CCO1,0.0577% [at 91.3 µM] (inactive),–
CCCN1CCCC[C@H]1C(=O)Nc1c(C)cccc1C,0.0195% (inactive),–
CCCCNC(=O)NCCCC,-0.0079% [at 91.3 µM] (inactive),–
c1ccc(CC2=NCCN2)cc1,-0.0182% [at 18.6 µM] (inactive),–
NS(=O)(=O)c1cc(C(=O)O)cc(N2CCCC2)c1Oc1ccccc1,-0.0042% [at 18.6 µM] (inactive),–
Nc1c2c(nc3ccccc13)CCCC2O (stereo not given),0.0169% (inactive),–
